Screening data: PubChem, several laboratories
M1 ag: M1 muscarinic receptor agonism; CHO-M1 cells, Fluo-4 calcium fluorescence, agonist mode; active compounds read high; B-score at 10 µM; 3% of 64,000 active; AID 626;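 active = fluorescence rise, raw or as B-score row- and column-corrected plate score, outside the 99.7% band of its plate's samples, either direction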
M1 antag: blocks the rat M1 muscarinic receptor response to acetylcholine; P08482; CHO-M1 cells, Fluo-4 calcium, ACh EC80 antagonist mode; active compounds read low; B-score at 10 µM; 3.4% of 64,000 active; AID 628;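 active = calcium fluorescence response, raw or row-and-column corrected B-score, differing from the plate sample mean either way at a set confidence level, mostly lower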
Target sequence (P08482 whole entry, looked up): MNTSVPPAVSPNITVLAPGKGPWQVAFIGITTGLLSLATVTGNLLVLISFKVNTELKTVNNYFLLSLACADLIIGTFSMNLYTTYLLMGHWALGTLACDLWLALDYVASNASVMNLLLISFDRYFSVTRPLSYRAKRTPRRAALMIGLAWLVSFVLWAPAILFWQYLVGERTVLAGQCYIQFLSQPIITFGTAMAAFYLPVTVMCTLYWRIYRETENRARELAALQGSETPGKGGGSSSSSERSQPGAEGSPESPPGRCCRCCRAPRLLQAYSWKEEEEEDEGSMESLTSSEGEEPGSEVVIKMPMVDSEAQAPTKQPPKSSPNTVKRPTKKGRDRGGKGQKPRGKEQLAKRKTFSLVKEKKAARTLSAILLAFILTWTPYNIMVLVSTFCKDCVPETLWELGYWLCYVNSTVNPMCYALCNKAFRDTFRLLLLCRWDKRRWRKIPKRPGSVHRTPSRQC
Cav32 inh: blocks human Cav3.2 T-type calcium channel. Cav3.2-expressing cells, Fluo-4 calcium fluorescence FDSS; active compounds read low. AID 449739. B-score at 10 µM. O95180. 4% of 100,000 active;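 active = single-dose well whose peak fluorescence ratio is a statistical outlier from its plate by either plate-standardised score or position-corrected B-score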
PLAP act: human PLAP activation. purified PLAP enzyme, luminescent substrate read-out; active compounds read high. activation fold at 20 µM. 1.2% of 96,000 active. AID 696; in the data active = activation fold above about 2
Hits are given with their value; n = inactive; x = no result shown. Most compounds without a hit are left out; they make up all but 7.6% or so of the library.

SMILES	M1 ag	M1 antag	Cav32 inh	PLAP act
O=C(c1ccc(COc2ccccc2Br)o1)N1CCN(c2ccccn2)CC1	x	x	n	n
O/N=C/c1cc(Br)ccc1OCc1ccc(F)cc1	x	x	-4.63	x
Cc1ccc(CSCCNC(=O)CSCc2ccc([N+](=O)[O-])cc2)cc1	x	x	-4.3	n
CCCOCCOC(=O)c1[nH]c2c(c1C)C(=O)CC(c1cc(OC)ccc1OC)C2 (centres undefined)	n	n	-5.3	x
CCN1CC(O)=C(c2nc3ccccc3s2)C1=N	x	x	n	2.1
CCCCCCCCCCCC(=O)NC(C(=O)OCC)C(O)c1cccc([N+](=O)[O-])c1 (centres undefined)	x	x	n	n
O=C(C1CCC(CNS(=O)(=O)c2cccc3nsnc23)CC1)N1CC=C(c2ccccc2)CC1 (centres undefined)	x	x	-7.9	n
CCn1c(COc2cccc(C)c2)nc2ccccc21	x	x	-4	x
CC(O)CNc1nc2ccccc2n1-c1ncnc2sc3c(c12)CCC3 (centres undefined)	n	n	-6.4	2.7
CCOc1ccccc1N1CCN(C(=O)Nc2cccc(Cl)c2)CC1	n	n	-6.1	n
CCC(CC)C(=O)Nc1cccc(/C(C)=N\NC(=O)c2ccc(C)s2)c1	x	x	-5.8	n
CC(C)(C)n1nc2c(c1NC(=O)c1ccc(S(=O)(=O)N3CCCC3)cc1)CSC2	n	n	-3.5	n
Cc1ccc(NC2SC(=O)N(CC(=O)O)C2=O)cc1 (centres undefined)	x	x	n	n
CCOc1ccc(Nc2cc(=O)oc3ccccc23)cc1	x	x	n	n
CCCCCn1c(N(C)Cc2ccccc2)nc2c1c(=O)[nH]c(=O)n2C	n	n	n	n
Cc1cccc(C)c1NC(=O)c1c(C)nn(-c2ccccc2)c1Cl	x	x	n	n
Cc1c(S(=O)(=O)N2CCN(c3cccc(C(F)(F)F)c3)CC2)c(=O)n(C)c(=O)n1C	n	n	n	n
CCN(CC)S(=O)(=O)c1ccc2c(c1)nc(CCC(=O)Nc1ccccc1Cc1ccccc1)n2CC	x	x	-4.4	n
Cc1cccc(NC(=S)NNC(=O)c2csc(C(C)C)c2)c1	x	x	-5.5	x
COc1ccc(Cl)cc1C(=O)Nc1ccccc1N1CCN(C(=O)C(C)C)CC1	n	n	-4.22	n
C=COCCNC(=O)Nc1ccc(Cl)cc1Cl	n	n	n	n
CCSc1nnc(-c2cccc(S(=O)(=O)N(CC)CC)c2)n1Cc1ccccc1	10	n	n	n
O=C(CC1Nc2ccccc2NC1=O)NCCc1ccccc1 (centres undefined)	x	x	n	n
CC1Cc2ccccc2N1C(=O)CSc1nnc2c(n1)[nH]c1ccc(F)cc12 (centres undefined)	x	x	-5.9	x
CCCN(c1ccc(OCC)cc1)c1ncnc2nc[nH]c12	n	n	x	2.1
SMILES	M1 ag	M1 antag	Cav32 inh	PLAP act
c1coc(Cn2nnnc2CN2CCN(C3CCCCC3)CC2)c1	n	n	n	n
CSc1ncc(Cl)c(C(=O)C(C#N)c2nc3c(C)cc(C)cc3c(=O)[nH]2)n1 (centres undefined)	n	n	-7	x
COc1ccc2c(c1)C(C)CC(C)(C)N2C(=O)CSc1nc2ccccc2s1 (centres undefined)	x	x	-7.6	n
CCn1c(SCc2nnc(-c3ccccc3)o2)nc2c1c(=O)n(C)c(=O)n2C	n	n	x	n
CCC(C)NC(=O)c1c(C)cc(=O)oc1C (centres undefined)	n	n	n	n
Cc1cc(NC(=O)Cn2nc(-c3ccccc3F)ccc2=O)ccc1-n1cnnn1	n	n	n	n
CCN1/C(=C/C(=O)c2ccco2)Sc2ccccc21	n	n	n	n
Cc1cc(O)cc(O)c1-c1onc(C(F)(F)F)c1-c1cscn1	n	n	-5.2	n
COc1nc(N)c(S(=O)(=O)c2ccccc2C)cc1C#N	x	x	-3.88	n
N#CC1=C(N)NC(SCC(=O)Nc2ccc(Br)cc2)=C(C#N)C12CCCCC2	x	x	-6.5	n
CC(=O)c1cccc(NC(=S)NC(=O)CC(C)(C)C)c1	x	x	n	n
CCCC1(c2ccccc2)NC(=O)N(CC(=O)c2[nH]c(C)c(C(=O)OCC)c2C)C1=O (centres undefined)	n	n	-5.6	n
COc1ccc(Cl)cc1-c1nc(-c2ccc(NC(=O)c3ccncc3)cc2)no1	n	n	n	x
Cc1ccccc1NC(=O)c1ccc(CN2CCc3ccccc3C2)cc1	x	x	-6.7	n
CCN(CCNC(=O)CS(=O)(=O)Cc1nc(-c2cccc(OC)c2)oc1C)c1ccccc1	n	n	-9	n
N#C/C(C(=O)N1CCOCC1)=C1/SC=C(c2ccccc2)N1c1ccccc1	n	n	x	x
O=C(O)COc1ccc(/C=N/NC(=O)C2CCCN2S(=O)(=O)c2ccc(Cl)cc2)cc1 (centres undefined)	x	x	n	n
